Source: PubChem (Sanford-Burnham Center for Chemical Genomics)
Hits are enriched below; roughly 4% of the tested compounds scored in any of these assays.
KKLEB cytotox: CF airway cell cytotoxicity counter-screen | KKLEB CF airway cells viability, ATPlite luminescence, overnight; stronger effect = lower value; cells stimulated with P. aeruginosa culture filtrate | activity change (cytotoxicity), % at 5 µM | actives 0.36% (n = 360,000) | AID 602141;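 active = corrected activity change at or below -50% at 5 µM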
TWEAK-Fn14 inh: TWEAK-Fn14 signaling inhibition; TWEAK-stimulated Fn14 reporter cells, luciferase luminescence, 8 h; AID 1159606; actives 2% (n = 360,000); inhibition, % at 10 µM; in the data active = inhibition above about 50%
Peg3 promoter: inhibitors of Peg3 promoter; HeLa PEG-Prom luciferase reporter, luminescence, overnight; inhibition, % at 20 µM; actives 1.7% (n = 360,000); AID 588405;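 active = inhibition of at least 50% at 20 µM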
HIF-2a block: blocks HIF-2a reporter activity; inhibition, % at 18.8 µM; actives 0.72% (n = 360,000); 786-0 RCC cells HIF-2a reporter, luciferase luminescence, overnight;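 active = inhibition of the luminescence signal of 40% or more relative to plate controls, in a single-dose primary screen at 18.75 µM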
TROY signal inh: TROY signaling inhibition; Q293 LMP1-TROYcd NF-kB luciferase reporter, 4 h; inhibition, % at 10 µM; actives 0.98% (n = 360,000);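 active = compounds whose plate-normalised and pattern-corrected inhibition of the luciferase reporter signal at the single screening dose is 50% or more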
CF NFkB block: inhibitors of cystic fibrosis induced NF-kB | AID 588850 | KKLEB NF-kB-GFP reporter, PAF-induced, GFP fluorescence overnight | inhibition, % at 5 µM | actives 0.86% (n = 360,000);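 active = at least 50% inhibition at 5 µM, scaled per plate between neutral and stimulator controls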;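 note: PAF is a Pseudomonas aeruginosa culture filtrate used as stimulus; plate controls were PAF-stimulated DMSO wells for no effect and unstimulated DMSO wells for full effect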
Mdm2-MdmX confirm: confirmation of inhibitors of human Mdm2/MdmX interaction, set 2; shares compounds with HIF-2a block; SaOS-2 split-luciferase Mdm2/MdmX complementation, luminescence; AID 504601; inhibition, % at 8 µM; actives 99% (n = 740);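 active = mean inhibition of the luminescence signal across two replicates at or above 26 percent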
Target sequence (O15151 whole entry, looked up): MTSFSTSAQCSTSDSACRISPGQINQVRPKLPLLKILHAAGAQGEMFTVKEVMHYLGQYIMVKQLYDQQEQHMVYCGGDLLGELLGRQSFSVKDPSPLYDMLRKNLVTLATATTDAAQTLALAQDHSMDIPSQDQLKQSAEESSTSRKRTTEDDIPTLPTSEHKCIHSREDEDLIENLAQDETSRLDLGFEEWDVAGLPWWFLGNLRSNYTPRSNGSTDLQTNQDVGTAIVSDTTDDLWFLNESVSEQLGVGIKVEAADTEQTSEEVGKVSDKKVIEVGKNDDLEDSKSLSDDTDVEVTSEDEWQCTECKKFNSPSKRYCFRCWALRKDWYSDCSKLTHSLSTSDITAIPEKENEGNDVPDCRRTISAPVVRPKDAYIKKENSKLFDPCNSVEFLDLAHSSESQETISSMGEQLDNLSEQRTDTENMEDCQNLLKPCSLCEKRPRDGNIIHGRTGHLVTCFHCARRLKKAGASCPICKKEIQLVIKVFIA
Target sequence (Q00987 whole entry, looked up): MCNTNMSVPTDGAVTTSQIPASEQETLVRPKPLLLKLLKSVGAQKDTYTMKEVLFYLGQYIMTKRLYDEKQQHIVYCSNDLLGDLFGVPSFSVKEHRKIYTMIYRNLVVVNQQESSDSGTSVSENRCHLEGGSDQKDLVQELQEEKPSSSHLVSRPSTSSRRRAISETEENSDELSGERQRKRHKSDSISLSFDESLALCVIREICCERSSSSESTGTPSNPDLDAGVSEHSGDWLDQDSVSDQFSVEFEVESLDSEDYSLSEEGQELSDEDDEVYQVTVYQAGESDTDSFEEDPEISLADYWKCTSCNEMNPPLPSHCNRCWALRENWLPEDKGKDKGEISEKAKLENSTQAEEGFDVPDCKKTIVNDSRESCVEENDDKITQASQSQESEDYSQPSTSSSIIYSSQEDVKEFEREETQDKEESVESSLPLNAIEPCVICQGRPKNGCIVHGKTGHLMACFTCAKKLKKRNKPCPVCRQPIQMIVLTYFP
HIF-2a conf: confirmation of HIF-2a inhibitors; 786-0 RCC cells, HIF-2a luciferase reporter luminescence, overnight; actives 56% (n = 1,800); inhibition, % at 18.8 µM; shares compounds with HIF-2a block; AID 651580;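 active = mean inhibition across four replicates of at least 40 percent at the single tested concentration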
HIF-1a cs: counter-screen for HIF-2a inhibitors: HIF-1a inhibition in MiaPaCa-2 cells. AID 651589. inhibition, % at 18.8 µM. MiaPaCa-2 HIF-1a luciferase reporter, desferoxamine, overnight. actives 72% (n = 1,800). shares compounds with HIF-2a block;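 active = mean inhibition of the reporter signal across four replicates at the single tested dose of 50% or more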
Numbers without * were called inactive.

Results for O=C(NCc1cccnc1)/C(=C/c1ccc(-c2cccc(Cl)c2)o1)S(=O)(=O)c1ccccc1 ?
KKLEB cytotox: -13; TWEAK-Fn14 inh: 58*; Peg3 promoter: 15; HIF-2a block: 43*; TROY signal inh: -9; CF NFkB block: 6; Mdm2-MdmX confirm: 103*; HIF-2a conf: 34; HIF-1a cs: 30

What do the screens show for `CCOC(=O)c1c(SCCN2CCCC2)n(-c2ccccc2)c(=S)n(-c2ccccc2)c1=O`?
KKLEB cytotox: 6; TWEAK-Fn14 inh: -7; Peg3 promoter: 100*; HIF-2a block: 78*; TROY signal inh: 4; CF NFkB block: -29; HIF-2a conf: 93*; HIF-1a cs: 102*

How did CC(=O)N1CCn2c3c(c4cc(C)ccc42)CCCC31 (configuration not stated) do in these assays?
KKLEB cytotox: 3; TWEAK-Fn14 inh: -15; Peg3 promoter: -43; HIF-2a block: -57; TROY signal inh: -39; CF NFkB block: -10

What do the screens show for `O=[N+]([O-])c1cc(S(=O)(=O)N2CCCCCC2)ccc1Cl`?
KKLEB cytotox: -3; TWEAK-Fn14 inh: -6; Peg3 promoter: 69*; HIF-2a block: 40*; TROY signal inh: 18; CF NFkB block: -12; HIF-2a conf: 29; HIF-1a cs: 68*

Results for O=C(CCc1ccc(S(=O)(=O)N2CCOCC2)cc1)OCC(=O)c1ccccc1F ?
KKLEB cytotox: 5; TWEAK-Fn14 inh: 4; Peg3 promoter: 6; HIF-2a block: 6; TROY signal inh: -3; CF NFkB block: -17

How did O=C(Nc1cccc(F)c1)NC1(C(=O)NCC2CCCO2)CCCCC1 (configuration not stated) do in these assays?
KKLEB cytotox: -6; TWEAK-Fn14 inh: -9; Peg3 promoter: 8; HIF-2a block: 19; TROY signal inh: 18; CF NFkB block: -4

What do the screens show for `COc1ccc(-n2nc3ccc(N)cc3n2)cc1`?
KKLEB cytotox: -7; TWEAK-Fn14 inh: 2; Peg3 promoter: -171; HIF-2a block: 46*; TROY signal inh: -47; CF NFkB block: 33; HIF-2a conf: 70*; HIF-1a cs: 0

Results for O=C(CCN1C(=O)/C(=C/c2ccccc2)SC1=S)NCCc1ccc(O)cc1 ?
KKLEB cytotox: -4; TWEAK-Fn14 inh: -5; Peg3 promoter: 95*; HIF-2a block: 25; TROY signal inh: -19; CF NFkB block: -3; Mdm2-MdmX confirm: 102*

How did CC(=O)NC1=NN(C(C)=O)C(c2cccc([N+](=O)[O-])c2)S1 (configuration not stated) do in these assays?
KKLEB cytotox: -17; TWEAK-Fn14 inh: -6; Peg3 promoter: 7; HIF-2a block: 4; TROY signal inh: -20; CF NFkB block: 4

What do the screens show for `O=c1[nH]c(CSc2ncnc3sc(-c4ccccc4)cc23)nc2ccccc12`?
KKLEB cytotox: -7; TWEAK-Fn14 inh: -7; Peg3 promoter: 23; HIF-2a block: -27; TROY signal inh: -5; CF NFkB block: 22

What do the screens show for `N#Cc1c(NC(=O)CSc2ncn[nH]2)sc2c1CCCC2`?
KKLEB cytotox: 11; TWEAK-Fn14 inh: 81*; Peg3 promoter: 14; HIF-2a block: 90*; TROY signal inh: 39; CF NFkB block: 18; HIF-2a conf: 94*; HIF-1a cs: 71*

Results for CN(C)S(=O)(=O)c1ccc(NC(=O)N2CCN(c3cccc(C(F)(F)F)c3)CC2)cc1 ?
KKLEB cytotox: -2; TWEAK-Fn14 inh: 45; Peg3 promoter: 29; HIF-2a block: 31; TROY signal inh: 29; CF NFkB block: 9

How did O=C(NCCc1ccccc1)C(=O)NCC1CCCN1S(=O)(=O)c1ccccc1 (configuration not stated) do in these assays?
KKLEB cytotox: -18; TWEAK-Fn14 inh: 3; Peg3 promoter: 40; HIF-2a block: 3; TROY signal inh: 30; CF NFkB block: 25

What do the screens show for `COc1ccc(-c2oc3c(OC)c(OC)c(OC)c(O)c3c(=O)c2OC)cc1OC`?
KKLEB cytotox: -5; TWEAK-Fn14 inh: 6; Peg3 promoter: 42; HIF-2a block: -5; TROY signal inh: 3; CF NFkB block: -9; Mdm2-MdmX confirm: 74*

Results for CC(=O)CC1c2cc(F)ccc2C=C(c2ccsc2)N1c1ccc(C#Cc2cncn2C)cc1 (configuration not stated) ?
TWEAK-Fn14 inh: 14; HIF-2a block: 0; TROY signal inh: -3

What do the screens show for `O=C(O)CCSc1nnc(-c2ccc3c(c2)OCO3)o1`?
KKLEB cytotox: -4; TWEAK-Fn14 inh: 82*; Peg3 promoter: 36; HIF-2a block: 92*; TROY signal inh: 52*; CF NFkB block: 8; HIF-2a conf: 96*; HIF-1a cs: 80*

How did Cc1cc(C)c[n+](-c2nc3ccccc3nc2[N-]S(=O)(=O)c2ccc(Cl)cc2)c1 do in these assays?
KKLEB cytotox: 10; TWEAK-Fn14 inh: 3; Peg3 promoter: 9; HIF-2a block: -4; TROY signal inh: 5; CF NFkB block: -10

How did COC(=O)[C@]12CCCCC=C1N(CCc1ccc(OC)c(OC)c1)C(=O)[C@H](CC(=O)NCc1cccc3ccccc13)C2 do in these assays?
HIF-2a block: 5

How did O=C(NC12CC3CC(CC(C3)C1)C2)c1ccc([N+](=O)[O-])o1 do in these assays?
KKLEB cytotox: -78*; TWEAK-Fn14 inh: 21; Peg3 promoter: 84*; HIF-2a block: 65*; TROY signal inh: -5; CF NFkB block: 94*; HIF-2a conf: 11; HIF-1a cs: 96*

What do the screens show for `CC(C)OC(=O)c1ccccc1C(=O)c1ccc(N)c([N+](=O)[O-])c1`?
KKLEB cytotox: -3; TWEAK-Fn14 inh: -1; Peg3 promoter: 12; HIF-2a block: 19; TROY signal inh: 7; CF NFkB block: 2

Results for O=C(N/N=C/c1ccc(F)cc1)c1cc(-c2ccc3c(c2)OCO3)n[nH]1 ?
KKLEB cytotox: 5; TWEAK-Fn14 inh: -17; Peg3 promoter: 4; HIF-2a block: 18; TROY signal inh: -12; CF NFkB block: 0

Results for CC(SC#N)C(=O)C12CC3CC(CC(C3)C1)C2 (configuration not stated) ?
KKLEB cytotox: -22; TWEAK-Fn14 inh: 72*; Peg3 promoter: 36; HIF-2a block: 46*; TROY signal inh: 41; CF NFkB block: 44; HIF-2a conf: 24; HIF-1a cs: 12
